# A549 viability: Nrf2 qHTS screen for inhibitors: counterscreen for cytotoxicity | A549 ARE-Fluc cells, CellTiter-Fluor viability, 18-24 h | Potency, µM (doses to about 46 µM), for the others: top-dose activity change, negative = cytotoxicity, usual class: inhibitors | 0.16% of 390,000 active | AID 504648, 2011; note: % is set by controls: 0 for no effect and ±100 for the full control effect
#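 A549 ARE_Fluc cells in 5% FBS OPTI-MEM were exposed to compounds in concentration-response for 18-24 h at 37 deg C. Viability was read by CellTiter-Fluor fluorescence (Ex 405/Em 525) after 30 min, before the luciferase read.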
# ELG1 repair inh: qHTS screen for small molecules that inhibit ELG1-dependent DNA repair in human embryonic kidney (HEK293T) cells expressing luciferase-tagged ELG1; HEK293T ELG1-luciferase reporter, luminescence, 16 h; DNA damage induced by 5-fluorouridine; Potency, µM (top dose mostly 46.1 µM), for the others: at the highest dose activity change, negative = inhibition, actives largely listed as inhibitors; 2.3% of 330,000 active; AID 504467, 2011; note: % is set by controls: 0 for no effect and ±100 for the full control effect; nearly all actives have a fitted effect of over 55% in size
#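 Cells (2,000 per well) received 5-fluorouridine plus test compound or DMSO and were incubated 16 hr at 37 °C, 5% CO2. Luciferase activity was read by luminescence 30 min after ONE-Glo addition; signal suppression marked inhibition of damage-induced ELG1 function.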
# Nrf2 activator: qHTS of Nrf2 Activators; AREc32 ARE-luciferase reporter (MCF7-derived line), luminescence, 24 h; Potency, µM (titrated, usually from 46.1 µM), for the others: top-dose activation, usual class: activators; 0.31% of 410,000 active; AID 624171, 2012; note: % of control where 0% means no effect; nearly all actives have a fitted effect of over 65% in size
#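 AREc32 cells carrying an ARE-driven firefly luciferase reporter were seeded at 1000 cells/well in OPTI-MEM with 5% FBS, then exposed to compound for 24 hr at 37 deg C. Luminescence was read with Steady-Glo after 30 min at RT.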
# Nrf2 inh: Nrf2 qHTS screen for inhibitors. A549 ARE-Fluc reporter, luciferase luminescence, 18-24 h. 2.1% of 360,000 active. AID 504444, 2011. Potency, µM (doses to about 46 µM), for the others: top-dose activity change, negative = inhibition, actives largely listed as inhibitors; note: % is set by controls: 0 for no effect and ±100 for the full control effect; nearly all actives have a fitted effect of over 60% in size
#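 Quantitative HTS in A549 cells stably bearing an antioxidant response element-firefly luciferase construct. Inhibition of Nrf2-driven transcription was scored by luminescence after 18-24 h of compound exposure at 37 °C.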
# mIDH1 inhibitor: qHTS for Inhibitors of mutant isocitrate dehydrogenase 1 (IDH1): qHTS; IDH1-R132H enzyme, NADPH consumption, diaphorase/resazurin fluorescence; 0.093% of 390,000 active; AID 602179, 2012; Isocitrate dehydrogenase [NADP] cytoplasmic (Homo sapiens), O75874; Potency, µM (titrated, usually from 76.6 µM), for inactives: at the highest dose activity change, negative = inhibition, usual class: inhibitors; note: % is set by controls: 0 for no effect and ±100 for the full control effect; nearly all actives have a fitted effect of over 65% in size
# Target sequence (O75874 whole entry R132H, stated change not applied): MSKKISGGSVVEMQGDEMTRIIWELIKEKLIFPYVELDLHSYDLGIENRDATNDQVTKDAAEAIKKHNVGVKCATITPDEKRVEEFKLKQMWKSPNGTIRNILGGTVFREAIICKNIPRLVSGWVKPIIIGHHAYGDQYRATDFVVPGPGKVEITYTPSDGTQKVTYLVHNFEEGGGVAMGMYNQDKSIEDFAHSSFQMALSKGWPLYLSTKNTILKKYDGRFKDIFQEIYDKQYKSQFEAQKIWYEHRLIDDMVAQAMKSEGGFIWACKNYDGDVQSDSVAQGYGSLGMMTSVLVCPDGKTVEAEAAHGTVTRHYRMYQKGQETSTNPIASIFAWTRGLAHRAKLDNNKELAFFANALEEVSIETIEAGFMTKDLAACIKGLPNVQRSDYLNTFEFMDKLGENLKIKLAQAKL
#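 IDH1-R132H (0.5 ug/mL) preincubated 30 min with compound, then NADPH (0.016 mM) and alpha-KG (2 mM) added; 80 min at RT, pH 7.5. Remaining NADPH coupled via diaphorase/resazurin to fluorescence (540/590 nm); concentration-response curves normalized to no-enzyme control.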
# Numbers without * were called inactive; ? = inconclusive; . = no result given; [ ] = remark or other dose. This is a sample that favours compounds with a hit; in the whole collection about 3.8% have one here. Calls come from the whole dose curve; as a rule, active = well fitted curve in the direction sought with a large enough effect; inconclusive = small, poorly fitted or top-dose-only effect, or another doubt; inactive = no such curve, though single readings can be large; an effect the other way counts as inactive or inconclusive. Potency is the fitted concentration of half-maximal effect.
SMILES,A549 viability,ELG1 repair inh,Nrf2 activator,Nrf2 inh,mIDH1 inhibitor
COc1ccc(Cl)cc1NC(=O)CN1CCC(n2nnc3cc(C)ccc32)CC1,-16%,21µM*,3%,?,-1%
O=S(=O)(NN=C1CCCCCC1)c1ccccc1,4%,-1%,0%,-5%,-15%
Cc1ccc(-c2nc(Nc3ccc(O)cc3)c3ccccc3n2)cc1,?,?,16%,4%,-1%
O=c1c(Cl)c(N/N=C/c2ccc(Br)cc2)cnn1-c1ccccc1,-20%,0%,7.1µM*,?,-5%
CCn1c(=O)c([N+](=O)[O-])c(N2CCSCC2)c2ccccc21,-8%,6.5µM*,0%,16µM*,2%
CC1=NN(c2ccccc2)C(=O)C1C(=O)c1ccc(Cl)cc1 (stereo not drawn),?,-14%,0%,18µM*,7%
O=C(NCc1ccccc1)Nc1cccn(Cc2ccccc2)c1=O,-2%,10%,7%,?,3%
CCc1ccc(NC(=O)C2CCN(S(=O)(=O)c3ccc4c(c3)N(C(C)=O)CCO4)CC2)cc1,1%,-1%,3%,23µM*,-5%
COc1ccc(CN2CCN(C(=O)c3cc(-c4cccnc4)nc4ccc(Cl)cc34)CC2)c(OC)c1OC,-12%,9.2µM*,0%,-26%,-2%
Cn1c(CN2CCCCC2)nc2cc(NC(=O)c3ccccc3Cl)ccc21,4%,?,-1%,4%,0%
Clc1ccc(-c2nnc(CSc3nnc(-c4cccs4)n3Cc3ccccc3)o2)cc1,-11%,-18%,7%,21µM*,-2%
CCC(=O)NC(c1ccc(C)cc1)c1cc(Cl)c2cccnc2c1O (stereo not drawn),-16%,3.7µM*,3%,?,.
c1ccc(N2CCN(c3c4c(nc5ncnn35)CCC4)CC2)cc1,-14%,-27%,0%,12µM*,0%
COc1cc(CN2CC(=O)N(c3ccc(C)c(C)c3)C2=S)cc(OC)c1OC,0%,?,1%,-7%,2%
Cc1cccn2c(=O)c(C(=O)NC(C)c3ccccc3)c(O)nc12 (stereo not drawn),?,.,0%,6.5µM*,-28%
CC(C)n1ncc2c(C(=O)NCCc3ccc(S(N)(=O)=O)cc3)cc(C3CC3)nc21,18%,-22%,2%,-7%,-1%
O=C(Nc1ccc(N2CCN(C(=O)c3ccccc3)CC2)cc1)c1ccc(Br)o1,-3%,?,0%,?,11%
O=S(=O)(O)c1cc(O)c2c(O)c(N=Nc3cc(Cl)ccc3O)c(S(=O)(=O)O)cc2c1,15µM*,?,-1%,21µM*,9%
COc1ccc(NC(=O)C#Cc2ccccc2)cc1,-11%,?,14µM*,-27%,13%
COc1ccccc1CN(C)C(=O)COC(=O)c1ccc(Cl)nc1,5%,3%,-1%,5%,-2%
N#C/C(=C\c1ccc(-c2cccc([N+](=O)[O-])c2)o1)c1nnc(N2CCOCC2)n1-c1ccccc1,.,5.8µM*,.,.,.
CCCCN(CC)CCNC(=O)C1CCCN(c2ncnc3onc(C)c23)C1 (stereo not drawn),0%,.,4%,?,2%
CCN(CC)C(=O)[C@H]1C[C@H](CC(=O)NCc2ccco2)C(=O)N2CCc3c([nH]c4cc(-c5ccco5)ccc34)[C@]12C,-8%,18µM*,25%,?,0%
CCc1nc(N2CCN(C(C)=O)CC2)c2c3c(sc2n1)CC(C(C)(C)C)CC3 (stereo not drawn),-6%,?,4%,18µM*,?
CCOc1[nH]c(/N=C/c2ccc(OC)cc2)c(C#N)c1C#N,-1%,.,.,-3%,.
SMILES,A549 viability,ELG1 repair inh,Nrf2 activator,Nrf2 inh,mIDH1 inhibitor
Cc1cc(N2CCOCC2)n2nc(C)c(-c3ccccc3Cl)c2n1,?,?,0%,16µM*,11%
COc1ccc(OCCn2c(CCNC(=O)C3CCCCC3)nc3ccccc32)cc1,-24%,.,.,?,.
CCCCn1nnnc1C(c1ccccc1)N1CCN(c2ccc(F)cc2)CC1 (stereo not drawn),.,.,0%,.,.
COc1cc(OC)cc(C(=O)Nc2ccc(C(=O)Nc3ccccc3OC)cc2)c1,-2%,16µM*,-1%,?,10%
c1ccc(CSc2ncnc3sccc23)cc1,0%,?,11µM*,9%,1%
O=C(CCC1CCCN(C(=O)c2ccccc2Cl)C1)N1CCN(c2ccccn2)CC1 (stereo not drawn),-4%,?,-1%,?,16%
CCOc1cc(C(=O)Nc2ccc3c4c(cccc24)C(=O)N3CC)cc(OCC)c1OCC,-3%,21µM*,6%,?,0%
CC(C)OC(=O)c1cc2c(ccn2C)n1CC(=O)N1CCC(Cc2ccccc2)CC1,-16%,1%,0%,-29%,6%
S=c1[nH]nc(-c2ccco2)n1/N=C/c1cccc(Cl)c1,3%,23%,13µM*,-3%,1%
O=C(Nc1nccs1)c1ccc(N2C(=O)C3CCCCC3C2=O)cc1 (stereo not drawn),-4%,?,0%,6%,-3%
O=C(c1cc(COc2ccc3ncccc3c2)on1)N1CCC[C@H]1CO,-20%,20%,2%,9.2µM*,3%
CCCC[n+]1ccn(-c2nc3ccccc3nc2[N-]S(=O)(=O)c2cccs2)c1,-2%,21µM*,0%,5%,-1%
COc1ccc2c(c1)OC[C@H]1[C@H]2N2C(=O)CN(CCc3c[nH]c4ccccc34)C(=O)[C@@]2(C)[C@H]1c1ccccc1,-5%,5.8µM*,0%,-10%,12%
COC(=O)c1cccc(S(=O)(=O)N(Cc2ccco2)Cc2cc3cc(OC)c(OC)cc3[nH]c2=O)c1,4%,23µM*,0%,19%,-2%
CC1CN(S(=O)(=O)c2ccc(C(=O)Nc3nnc(-c4ccc5c(c4)CCCC5)o3)cc2)CC(C)O1 (stereo not drawn),1%,2.6µM*,0%,-27%,9%
c1ccc(CCNc2ncnc3sccc23)nc1,?,-15%,2%,8.2µM*,-3%
Cc1ccc(C)c2[nH]c(=O)c(CN(CCN3CCCC3)C(=O)Nc3cccc(Cl)c3)cc12,-1%,15µM*,21%,-7%,-9%
C=CC[C@@H](CC(=O)N[C@@H](CO)Cc1ccccc1)C(=O)N[C@@H](COC(=O)[C@@H](CC=C)CC(=O)OC(C)(C)C)Cc1c[nH]c2ccccc12,-15%,-21%,9%,5%,19%
COc1ccc(COCC(O)CN2CCN(S(=O)(=O)c3ccc(C(C)C)cc3)CC2)cc1 (stereo not drawn),-4%,13µM*,2%,?,3%
N=c1oc2cc(O)ccc2cc1C(=O)Nc1ccc(Br)cc1,3%,?,4%,21µM*,6%
C=C1C(O)[C@@H]2O[C@]3(CC[C@H](/C=C/C(C)[C@@H]4CC(C)=CC5(O[C@H](C[C@@](C)(O)CO)CCC5O)O4)O3)CC[C@H]2O[C@@H]1C(O)CC(C)[C@H]1OC2(CCCCO2)CCC1C (stereo partly drawn),?,?,?,?,14%
CN(C(=O)c1ccc(NC(=O)Cc2cccc(NC(=O)C3CCCN(C(=O)C4CCCC4)C3)c2)cc1)C1CCCC1 (stereo not drawn),-11%,0%,5%,18µM*,-17%
Cc1cccc(-c2nnc(-c3cccc(NC(=O)Cc4cccs4)c3)o2)c1,?,?,4%,21µM*,1%
Cc1ccc(NC(=O)COc2coc(CN3CCc4ccccc4C3)cc2=O)c(C)c1,1%,?,0%,-1%,2%
Cc1ccccc1NC(=O)c1sc2nc3c(c(-c4ccco4)c2c1N)CCC3,1%,23µM*,0%,-10%,1%
COC(=O)C1=C(C)NC2=C(C(=O)CCC2)C1c1cn(Cc2ccc(Br)cc2)nc1-c1ccccc1 (stereo not drawn),-14%,-11%,0%,?,-1%

# Source: PubChem BioAssay
